Test results from PubChem BioAssay AID1159580 (chemical genetic matrix, 2015).
“And” between values parts separate entries of the source, which are not always exact repeats. Equal entries are not always repeated. The whole screen tested about 5,500 compounds, of which about 2,000 (36%) were called active. Roughly 18% stayed inconclusive and do not appear here. Rule as the data show it: active = normalized growth mostly below about 0.91 (no sharp cut-off); inconclusive = no clear call, values can overlap the other calls; inactive = mostly above about 0.92. This is one part of the list.

Test: chemical genetic growth profiling, strain panel (AID 1159580);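 also: tested at 20 µM; growth read once vehicle control cultures reached saturation at 30 °C; 1 = growth at the plate median or of vehicle wells; lower values mean less growth of the strain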
Details: S. cerevisiae deletion strains, growth OD

Measured: normalized growth

CN(Cc1cnc2nc(N)nc(N)c2n1)c1ccc(C(=O)NC(CCC(=O)O)C(=O)O)cc1 (stereo unspecified)
active: locus YBR009C, strain hhf1, stronger effect = lower value 0.888 | locus YBR023C, strain chs3, stronger effect = lower value 0.911 | locus YCL011C, strain gbp2, stronger effect = lower value 0.857 | locus YCL016C, strain dcc1, stronger effect = lower value 0.867 | locus YCL061C, strain MRC1, stronger effect = lower value 0.891 | locus YDL185W, strain tfp1, stronger effect = lower value 0.141 | locus YDR334W, strain swr1, stronger effect = lower value 0.881 | locus YEL037C, strain rad23, stronger effect = lower value 0.902 | locus YGL078C, strain dbp3, stronger effect = lower value 0.32 | locus YHR079C, strain IRE1, stronger effect = lower value 0.188 | locus YHR142W, strain chs7, stronger effect = lower value 0.86 | locus YIL125W, strain kgd1, stronger effect = lower value 0.278 | locus YJL092W, strain hpr5, stronger effect = lower value 0.818 | locus YJL115W, strain asf1, stronger effect = lower value 0.845
inactive: locus YAL021C, strain ccr4, stronger effect = lower value 0.958 | locus YAL026C, strain drs2, stronger effect = lower value 0.911 | locus YAL030W, strain snc1, stronger effect = lower value 0.945 | locus YAL040C, strain CLN3, stronger effect = lower value 1.09 | locus YBL061C, strain skt5, stronger effect = lower value 0.927 | locus YBR021W, strain FUR4, stronger effect = lower value 0.958 | locus YBR171W, strain sec66, stronger effect = lower value 0.94 | locus YBR229C, strain ROT2, stronger effect = lower value 0.987 | locus YBR231C, strain swc5, stronger effect = lower value 0.931 | locus YBR279W, strain paf1, stronger effect = lower value 0.962 | locus YCL029C, strain bik1, stronger effect = lower value 0.988 | locus YCL061C, strain MRC1 (second series), stronger effect = lower value 1.01 | locus YCL069W, strain vba3, stronger effect = lower value 0.948 | locus YCR088W, strain abp1, stronger effect = lower value 0.954 | locus YDL005C, strain med2, stronger effect = lower value 0.997 | locus YDL035C, strain GPR1, stronger effect = lower value 0.975 | locus YDL040C, strain nat1, stronger effect = lower value 0.959 | locus YDL074C, strain BRE1, stronger effect = lower value 0.963 | locus YDL101C, strain DUN1, stronger effect = lower value 0.997 | locus YDL134C, strain PPH21, stronger effect = lower value 1 | locus YDL192W, strain arf1, stronger effect = lower value 0.95 | locus YDR001C, strain nth1, stronger effect = lower value 0.933 | locus YDR069C, strain doa4, stronger effect = lower value 0.955 | locus YDR101C, strain arx1, stronger effect = lower value 0.994 | locus YDR137W, strain rgp1, stronger effect = lower value 0.907 | locus YDR150W, strain NUM1, stronger effect = lower value 0.974 and 0.986 | locus YDR159W, strain sac3, stronger effect = lower value 0.978 | locus YDR162C, strain NBP2, stronger effect = lower value 0.982 | locus YDR195W, strain ref2 1.01 | locus YDR297W, strain sur2, stronger effect = lower value 0.955 | locus YDR318W, strain mcm21, stronger effect = lower value 0.994 | locus YDR335W, strain msn5, stronger effect = lower value 0.97 | locus YDR388W, stronger effect = lower value 1 | locus YDR392W, strain spt3, stronger effect = lower value 0.951 | locus YDR502C, strain sam2, stronger effect = lower value 0.967 | locus YEL003W, strain gim4, stronger effect = lower value 0.967 | locus YEL061C, strain CIN8 (second series), stronger effect = lower value 0.944 | locus YEL061C, strain CIN8, stronger effect = lower value 0.962 | locus YER002W, strain NOP16, stronger effect = lower value 0.971 | locus YER015W, strain faa2, stronger effect = lower value 0.958 | locus YER016W, strain bim1, stronger effect = lower value 0.965 | locus YER110C, stronger effect = lower value 0.985 | locus YER111C, strain swi4, stronger effect = lower value 0.962 | locus YER155C, strain BEM2 (second series), stronger effect = lower value 0.892 | locus YER155C, strain BEM2, stronger effect = lower value 0.976 | locus YER167W, strain BCK2, stronger effect = lower value 0.958 | locus YFR010W, strain ubp6, stronger effect = lower value 0.942 | locus YGL086W, strain mad1, stronger effect = lower value 1 | locus YGL167C, strain pmr1, stronger effect = lower value 0.942 | locus YGL173C, strain kem1, stronger effect = lower value 0.96 | locus YGL227W, strain vid30, stronger effect = lower value 0.922 | locus YGL240W, strain doc1, stronger effect = lower value 0.967 | locus YGL248W, strain PDE1, stronger effect = lower value 0.994 | locus YGL253W, strain hxk2, stronger effect = lower value 0.934 | locus YGR135W, strain pre9, stronger effect = lower value 0.933 | locus YGR252W, strain gcn5, stronger effect = lower value 1.02 | locus YHR013C, strain ard1, stronger effect = lower value 0.938 | locus YHR027C, strain rpn1, stronger effect = lower value 0.945 | locus YHR079C, strain IRE1 (second series), stronger effect = lower value 0.988 | locus YHR094C, strain hxt1, stronger effect = lower value 1 | locus YHR129C, strain ARP1, stronger effect = lower value 0.982 | locus YHR200W, strain rpn10, stronger effect = lower value 0.959 | locus YIL066C, strain RNR3, stronger effect = lower value 1 | locus YIL073C, strain SPO22, stronger effect = lower value 0.95 | locus YIR030C, strain dcg1, stronger effect = lower value 0.975 | locus YJL095W, strain BCK1 (second series), stronger effect = lower value 0.964 | locus YJL129C, strain trk1, stronger effect = lower value 0.89 | locus YJL134W, strain LCB3, stronger effect = lower value 0.992 | locus YJL154C, strain vps35, stronger effect = lower value 0.96 | locus YJL164C, strain tpk1, stronger effect = lower value 0.96 | locus YJL166W, strain qcr8, stronger effect = lower value 0.94 | locus YJL168C, strain set2, stronger effect = lower value 1 | locus YJL187C, strain SWE1 (second series), stronger effect = lower value 0.99 | locus YJL187C, strain SWE1, stronger effect = lower value 0.953 | locus YJR043C, strain POL32, stronger effect = lower value 0.98
0.946 (inactive) and 0.147 (active): locus YHR030C, strain SLT2, stronger effect = lower value
0.993 (inactive) and 0.152 (active): locus YJL095W, strain BCK1, stronger effect = lower value
